# Source: PubChem BioAssay AID1259240 (Keith Lab, Institute of Cancer Science, University of …, 2017)
# A number with no mark means an inactive call. Activity calls are given as the source filed them. No stated cut-off is given here; in the data, active means fold change mostly below about -2 (no sharp cut-off); inactive means mostly above about -1.8.
# Test: TERT promoter activity modulators, primary screen, cell-based, luciferase reporter, human (AID 1259240)
# Conditions: A2780 TERT promoter luciferase reporter, 16 h; at 20 µM, fold versus average of vehicle-only wells
row,SMILES,fold change
1,CCN1C(=O)N/C(=C/c2cn(CC(=O)Nc3ccc(Cl)cc3)c3ccccc23)C1=O,-1.87
2,c1ccc(CN2CCN(c3nnc(Cc4cccnc4)c4ccccc34)CC2)cc1,1.04
3,CCCCNC(=O)CCN1C(=O)c2ccccc2S1(=O)=O,-1.02
4,CN1CCN(CCCNC(=O)Cn2ncc3c4ccccc4n(C)c3c2=O)CC1,-1.07
5,CCOC(=O)c1sc2nccc3c2c1N=CN3c1ccccc1,-1.96
6,Cc1noc(C(=O)Nc2cccc(Cl)c2)c1Cl,1.73
7,O=C(C1CCCN1S(=O)(=O)c1cccc2nsnc12)N1CCN(c2ccccn2)CC1 (stereo not given),-1.3
8,CN(CC(=O)Nc1nccs1)S(=O)(=O)c1ccc2c(c1)n(C)c(=O)c(=O)n2C,1.27
9,CCc1cccc(Nc2nc3ccccc3n3nnnc23)c1,-12.7 (active)
10,O=C(CN1C(=O)COc2ccc(S(=O)(=O)N3CCOCC3)cc21)NCc1ccc2c(c1)OCO2,1.18
11,COC(=O)c1ccc(C2NC(=O)c3n[nH]c(C)c32)cc1 (stereo not given),-1.08
12,C=CCn1c(Oc2ccc(C(=O)OC)cc2)nc2c1c(=O)n(C)c(=O)n2C,-2.04 (active)
13,Nc1cc(-c2ccccc2)nn1S(=O)(=O)c1cccc([N+](=O)[O-])c1,1.1
14,CCOC(=O)N1CCC(Nc2c(N3CCOCC3)c(=O)c2=O)CC1,-1.09
15,Cc1ccccc1-n1cnc2c(sc3nc(N4CCOCC4)c4c(c32)CC(C)(C)OC4)c1=O,-1.84
16,CSc1ccc(-c2nc3sccn3c2Nc2ccccc2)cc1,-1.05
17,CC(C)NC(=O)Cn1ncc2c3ccccc3n(C)c2c1=O,1.04
18,Cn1c(Cc2ccccc2)nn(CN2CCC3(CC2)OCCO3)c1=S,-1.07
19,Cc1cc(NC(=O)c2onc(C)c2Cl)n(-c2ccccc2)n1,1.18
20,CCN1CCN(C(=O)CSc2nc(-c3ccco3)cc(C(F)(F)F)n2)CC1,-1.46

row,SMILES,fold change
1,Cc1csc(NC(=O)C2=CCN(S(=O)(=O)c3ccccc3)CC2)n1,1.13
2,COc1ccc(N2CCN(c3ccc4nnc(C)n4n3)CC2)cc1,-1.14
3,O=C(NCc1ccccn1)c1cccn2c(=O)c3c4c(sc3nc12)CCCC4,-1.8
4,COc1ccc(Br)cc1/C=c1\sc2nc(-c3ccco3)nn2c1=O,1.22
5,Cc1cc(C)c(C#N)c(SCC(=O)Nc2nc(-c3ccccc3)ns2)n1,-1.27
6,CN1C(=O)/C(=C/c2cn(CC(=O)N3CCCCC3)c3ccccc23)c2ccccc21,-1.35
7,CCS(=O)(=O)Nc1ccc(C2=NN(S(=O)(=O)c3ccc(F)cc3)C(c3cccs3)C2)cc1 (stereo not given),1.07
8,Cc1ccc(-n2c(-c3ccco3)nc3c(cnn3-c3ccccc3C)c2=O)cc1F,-1.09
9,CCC(C)(C)C(=O)Nc1nc2c(s1)C(=O)CC(C)(C)C2,1.17
10,CC(C)n1cnc2cc(NCc3ccncc3)ccc21,-2.71 (active)
11,O=C(CSc1ncnc2ccccc12)N1CCc2ccccc21,1.26
12,Cc1nc(SCC(=O)Nc2cc(C)on2)c2c(=O)n(C)c(=O)n(C)c2n1,-1.1
13,O=C(NCC1(c2ccccc2)CCCC1)c1ccc2c(=O)n3c(nc2c1)CCCCC3,-1.33
14,Cc1ccc2[nH]cc(S(=O)(=O)c3ccc(F)cc3)c(=O)c2c1,-1.06
15,CCn1c(SCc2nc(-c3ccc(Cl)cc3)no2)nnc1-c1ccco1,-2.86 (active)
16,COC(=O)c1ccc(C2Oc3c(OC)cccc3C3CC(c4cccs4)=NN32)cc1 (stereo not given),-1.08
17,Cc1ccc(-c2cc(C(F)F)n3ncc(C(=O)N4CC(C)OC(C)C4)c3n2)cc1 (stereo not given),-2.07 (active)
18,CC(C)OCCCNC(=O)Cc1ccc(NC2=NC3CS(=O)(=O)CC3S2)cc1 (stereo not given),-1.17
19,COc1cccc(/C=c2\sc3nc(-c4ccco4)nn3c2=O)c1OC,1.43
20,CC1CCC[C@@H](C)N1C(=O)Cc1ccc(NC2=NC3CS(=O)(=O)CC3S2)cc1 (stereo not given in full),-1.64
